# Experimental data reported in PubChem BioAssay AID488857 (Sanford-Burnham Center for Chemical Genomics, 2010).
# The whole screen tested about 1,400 compounds, of which about 560 (40%) were called active.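 How the source made its calls: active means mean inhibition over duplicate tests at 10 µM above 50%; inactive means the rest.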 So high a share suggests a set chosen from earlier hits. The list shows a part of the results.
# Experiment: ASC/caspase-1 reporter retest in S. cerevisiae at one dose, specificity check for NALP1 project (AID 488857)
# Conditions: S. cerevisiae ASC/Caspase-1, beta-galactosidase luminescence, 24 h; at 10 µM; hits give high values
row,SMILES,inhibition
1,O=S(=O)(Nc1ccc(Oc2ncccn2)c(Cl)c1)c1ccc(F)cc1,32.6% (inactive)
2,COc1cccc(/C=N/NC(=O)CCc2c(C)n[nH]c2C)c1,30.6% (inactive)
3,Cc1ccccc1N(CC(=O)N/N=C/c1ccccc1Cl)C(=O)c1ccccc1,35.8% (inactive)
4,Cc1cc(N/N=C/c2cccc(Cl)c2)nc(NCc2ccccc2)n1,55.9% (active)
5,CSc1ccccc1NC(=O)Nc1ccccc1Cl,49.8% (inactive)
6,CC(C)CN=C(NS(=O)(=O)c1ccccc1)C(Cl)(Cl)Cl,51.1% (active)
7,COc1ccc(C)cc1NC(=O)c1ccc(CN2CCN(c3ccccc3)CC2)cc1,33.5% (inactive)
8,Cc1ccc(NCC(=O)Nc2c(C)n(C)n(-c3ccccc3)c2=O)cc1S(=O)(=O)N(C)C,10.7% (inactive)
9,CC(C)Oc1ccc2c(=O)c(-c3ccccc3)coc2c1,73.6% (active)
10,Nc1ccccc1-c1nc2ccccc2[nH]1,83% (active)
11,CCCCNC1CCS(=O)(=O)C1 (stereo not given),37.9% (inactive)
12,CCOc1cc(CNCc2ccncc2)cc(Br)c1OCc1ccc(F)cc1,67.8% (active)
13,COc1ccc(/C=C2\COc3ccccc3C2=O)cc1OC,81.6% (active)
14,O=C(CSCc1cnn(-c2ccccc2)c1-n1cccc1)NCc1ccc2c(c1)OCO2,57.3% (active)
15,COc1ccc(CCN(C)C2CC(=O)N(c3ccccc3)C2=O)cc1OC (stereo not given),51% (active)
16,COc1ccccc1N1CCN(CCCCCCOc2ccc(F)cc2)CC1,49.6% (inactive)
17,CN(C)CCCN(C(=O)CCOc1ccccc1)c1nc2c(F)cccc2s1,56% (active)
18,COC(=O)c1ccccc1NC(=O)N1CCN(C/C=C/c2ccccc2)CC1,42.6% (inactive)
19,CC(C)C(NS(=O)(=O)c1ccc2c(c1)oc(=O)n2C)C(=O)N1CCN(C2CCCCC2)CC1 (stereo not given),34.7% (inactive)
20,c1ccc(-c2c[nH]c3[n+]2CCCCC3)cc1,52.4% (active)
21,CC(C)OCCCNC(=O)c1cc2c(=O)n(C)c3ccccc3c2n1C,30.8% (inactive)
22,CC(C)c1ccc(CN2CCN(C(=O)CCl)CC2)cc1,35.6% (inactive)
23,CCOc1ccc(C(=O)C(CN2CCOCC2)c2ccccc2)cc1 (stereo not given),52.9% (active)
24,COc1ccc(C2SCC(=O)N2CCCN(C)C)cc1 (stereo not given),39.6% (inactive)
25,CSC1=N/C(=C\c2cccnc2)C(=O)N1c1ccccc1,37.9% (inactive)
26,Cc1cc(=O)n2ccccc2c1C#N,15.6% (inactive)
27,COC(=O)c1sccc1NC(=O)c1csc(C)c1,49% (inactive)

row,SMILES,inhibition
1,CC1CCCN(CCOCCSc2ccccc2)C1 (stereo not given),53% (active)
2,O=S(=O)(CC12C3C4C5C1C2C(Br)(C43)C51OCCO1)c1ccccc1 (stereo not given),38.5% (inactive)
3,CN(C)Cc1ccccc1Sc1ccccc1Br,49% (inactive)
4,COc1cccc(/C=N/NC(=O)CNC(=O)C2COc3ccccc3O2)c1O (stereo not given),42.9% (inactive)
5,Cc1cc(C)cc(-n2nnc(C(=O)NCc3ccccc3)c2N)c1,53.6% (active)
6,O=C(c1cccc([N+](=O)[O-])c1)n1nc(-c2ccccc2)nc1NCc1ccccc1,49.2% (inactive)
7,Cc1[nH][nH]c(=O)c1C(c1c(C)[nH][nH]c1=O)c1cn(Cc2ccc(Cl)c(Cl)c2)c2ccccc12,61.2% (active)
8,CN(C)S(=O)(=O)c1cccc2c1C(=O)c1ccccc1C2=O,44.5% (inactive)
9,Clc1ccc(C2=NNC(=NCc3ccc4c(c3)OCO4)SC2)cc1,33.4% (inactive)
10,Cc1ccc(OCCCCN2CCCCC2)c(Br)c1,62.1% (active)
11,CS(=O)(=O)c1nc(-c2ccco2)cc(C(F)(F)F)n1,90.7% (active)
12,NC(=S)N/N=C/c1coc2c(ccc3ccccc32)c1=O,58% (active)
13,C/C(=N\NC(=O)c1c[nH]c2ccccc12)c1ccco1,40.6% (inactive)
14,C=C(C)C1Cc2c(C)nn(-c3ccccn3)c2C1 (stereo not given),36.1% (inactive)
15,COc1ccc(C)cc1NC(=O)c1ccc(OC(F)F)cc1,66.2% (active)
16,O=C(Cc1ccc(Cl)cc1)Oc1cccc2cccnc12,29.8% (inactive)
17,Cn1cc(C(=O)NCc2ccc(F)cc2)c(=O)c2cc(S(=O)(=O)N3CCCCC3)ccc21,34.4% (inactive)
18,Cc1ccc(S(=O)(=O)N[C@@H](Cc2ccccc2)C(=O)CCl)cc1,-4.2% (inactive)
19,O=C(CN1CCSC1=NCc1ccccc1)c1ccc(Cl)c(Cl)c1,61% (active)
20,CCCNC(=O)c1cc2c3ccccc3n(C)c2s1,74.2% (active)
21,COc1ccc(CNc2nc(C)c([N+](=O)[O-])c(C)c2C#N)cc1,45.5% (inactive)
22,COC(=O)c1cc(OC)c(OC)cc1NC(=S)N1CCN(c2ccccc2)CC1,39.1% (inactive)
23,O=C1C=CC(=O)N1CCNc1ncc(C(F)(F)F)cc1Cl,44% (inactive)
24,COc1ccc(C2=C/C(=C/c3cccnc3)C(=O)O2)cc1OC,28.8% (inactive)
25,COc1ccc2[nH]c(C)c(CCNC(=S)Nc3cc(C)cc(C)c3)c2c1,17% (inactive)
26,CC1=C/C(=N\OS(=O)(=O)c2ccccc2)C(C(C)C)=CC1=O,91.2% (active)
27,CN(C)CCCN(C(=O)CCS(=O)(=O)c1ccccc1)c1nc2cc3c(cc2s1)OCO3,70.2% (active)

row,SMILES,inhibition
1,COc1cc(/C=C(\NC(C)=O)C(=O)Nc2cccc(O)c2)ccc1OC(C)=O,42% (inactive)
2,Cc1nc(NC(=O)CCc2ccccc2)ccc1Br,63.3% (active)
3,O=[N+]([O-])c1ccc(NC(=S)NCCc2ccc(F)cc2)cc1,96.3% (active)
4,CCOc1nc(N2CCOCC2)nc(N2CCOCC2)n1,43.6% (inactive)
5,CCOc1cc(CNC2CCCC2)cc(Cl)c1OCc1ccc(F)cc1,60.9% (active)
6,CCOCCCNCc1ccc(OCc2ccccc2Cl)cc1,45.9% (inactive)
7,CN1C/C(=C/c2ccncc2)C(=O)/C(=C/c2ccncc2)C1,26.9% (inactive)
8,C=CCc1ccc(OCCCOc2ccc(C)cc2OC)c(OC)c1,31.8% (inactive)
9,COc1ccc2cc(/C=N/O)c(Cl)nc2c1,55% (active)
10,Clc1ccc(OCCCN2CCCC2)cc1Cl,40% (inactive)
11,CCOc1ccc(NC(=O)c2csc3c2CCCC3)cc1,70.2% (active)
12,O=C(Nc1nc2c(c(=O)[nH]1)CCCC2)C1CC1,31.5% (inactive)
13,CC(C)c1nc2sc3c(=O)[nH]c(=S)[nH]c3c2c2c1CCC2,32% (inactive)
14,O=C(Nc1ccon1)c1cc2ccccc2oc1=O,30.9% (inactive)
15,Cc1cccc2sc(N(CCCN(C)C)C(=O)CCS(=O)(=O)c3ccccc3)nc12,71.3% (active)
16,CCCCOC(=O)Oc1ccc2c(=O)c(Oc3cc(C)cc(C)c3)coc2c1,54.9% (active)
17,CC[N+]1(CC)CC2=Cc3c(ccc4ccccc34)CC2C1 (stereo not given),35.5% (inactive)
18,Cc1sc2ncnc(N/N=C/c3ccccc3O)c2c1C,58.4% (active)
19,CCc1cc(OCCCCNCc2ccccc2)ccc1Cl,44.5% (inactive)
20,Clc1ccc(OCCCNCc2ccccc2)c2ccccc12,53.2% (active)
21,COc1ccccc1OCCN1CSC(=S)N(C)C1,54.5% (active)
22,Oc1c(Br)cc(Br)cc1C=Nc1cccnc1,54.1% (active)
23,Cc1c(N)c(C(C)(C)C)cc(C(C)(C)C)c1[N+](=O)[O-],35.1% (inactive)
24,C=C(C(=O)c1ccccc1)C(C)C(=C)C(=O)c1ccccc1,59.5% (active)
25,COc1cc(S(=O)(=O)NCc2cccnc2)ccc1F,46.6% (inactive)
26,C#CCN(C)CCCOc1ccc(Cl)cc1Cl,54% (active)
27,c1csc(CNc2nc3ccccc3n2CCN2CCOCC2)c1,35.6% (inactive)

row,SMILES,inhibition
1,CCSc1nnc(NC(=O)c2ccc(C)o2)s1,59.5% (active)
2,Cc1ccc(-c2csc3ncnc(Oc4cccc5ccc(C)nc45)c23)cc1,63% (active)
3,COc1ccc(NC(=S)SC)cc1OC,60.2% (active)
4,Cc1cccc(C(=O)NNC(=O)CN2C(=O)c3ccccc3C2=O)c1,32.6% (inactive)
5,COC(=O)Cn1nc(-c2ccccc2)c2ccccc21,99.4% (active)
6,Cc1occc1C(=O)Nc1c(F)c(F)c(F)c(F)c1F,38.6% (inactive)
7,CCCCNC(=O)C(=O)N/N=C/c1cccc(Br)c1,37.1% (inactive)
8,NC(=NCCc1ccc(Cl)cc1)NS(=O)(=O)c1ccc(F)cc1,23.1% (inactive)
9,COc1ccc(OCCCC(=O)Oc2ccc(OC)cc2)cc1,50.5% (active)
10,CCOC(=O)c1c(C(F)(F)C(F)(F)C(F)(F)C(F)(F)F)n[nH]c1C,25.5% (inactive)
11,Cc1cc(C(=O)COC(=O)c2ccc[nH]c2=O)c(C)n1-c1ccc(F)cc1,52.3% (active)
12,Brc1cccc(OCCN2CCCCC2)c1,49.1% (inactive)
13,O=C(CCNC(=O)c1ccccc1Cl)Nc1ccc2c(c1)OCO2,34.6% (inactive)
14,CC(C)Cc1nnc(NC(=O)CSc2nc(N)cc(=O)[nH]2)s1,25.6% (inactive)
15,CCOC(=O)c1sc(NC(=O)Nc2cccc(Cl)c2)cc1C,19.4% (inactive)
16,CCNC(=S)SCCOc1ccccc1C,79.3% (active)
17,CCc1ccc(OCCCC(=O)Nc2cccc(C(=O)O)c2)cc1,39.6% (inactive)
18,O=C1/C(=C/c2cccnc2)SC(=S)N1C1CCS(=O)(=O)C1 (stereo not given),32.4% (inactive)
19,COC(=O)c1cc(=O)n(-c2ccc(F)cc2)c(=Nc2ccc(F)cc2)s1,39.8% (inactive)
20,COc1cccc(NC2=C(Cl)C(=O)OC2OC(=O)c2ccco2)c1 (stereo not given),38.3% (inactive)
21,CN(C)c1ccc(NC(=O)COC(=O)c2cc(Cl)ccc2[N+](=O)[O-])cc1,68% (active)
22,CCCCCCOc1ccc(OC(=O)c2ccncc2)cc1,14.7% (inactive)
23,Cn1c(=O)n(CCCOc2ccc(Cl)cc2)c2ccccc21,46.1% (inactive)
24,Cc1nc(C)c(/C(O)=C/c2nc3ccccc3oc2=O)s1,44% (inactive)
